# Screening results: PubChem BioAssay, several laboratories
# Hits are enriched below; roughly 32% of the tested compounds scored in any of these assays.
# PostGolgi ctrl = growth of the yeast control strain, post-Golgi counter-screen; efflux-deficient yeast background strain, growth absorbance A615, 16 h; inhibition, % at 10 µM; actives 5% (n = 98,000); AID 738
# CYP2C9 act = CYP2C9 (human) activation; activation factor at 5 µM; recombinant CYP2C9, luciferin-H conversion, luminescence; stronger effect = higher value; factor 1 = untreated enzyme, 0 = blocked; actives 1.4% (n = 96,000);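 active = activation factor of 2 or more for CYP2C9 at a 5 µM dose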
# CYP2C19 activ = cytochrome P450 2C19 (human) activation. recombinant CYP2C19, luciferin-H EGE luminescence; stronger effect = higher value; 0 = fully inhibited enzyme, 1 = untreated enzyme. activation factor at 5 µM. 96,000 tested, under 10 active;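 active = activation factor of at least 2 at 5 µM in the primary screen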
# Target sequence (P33261 whole entry, looked up): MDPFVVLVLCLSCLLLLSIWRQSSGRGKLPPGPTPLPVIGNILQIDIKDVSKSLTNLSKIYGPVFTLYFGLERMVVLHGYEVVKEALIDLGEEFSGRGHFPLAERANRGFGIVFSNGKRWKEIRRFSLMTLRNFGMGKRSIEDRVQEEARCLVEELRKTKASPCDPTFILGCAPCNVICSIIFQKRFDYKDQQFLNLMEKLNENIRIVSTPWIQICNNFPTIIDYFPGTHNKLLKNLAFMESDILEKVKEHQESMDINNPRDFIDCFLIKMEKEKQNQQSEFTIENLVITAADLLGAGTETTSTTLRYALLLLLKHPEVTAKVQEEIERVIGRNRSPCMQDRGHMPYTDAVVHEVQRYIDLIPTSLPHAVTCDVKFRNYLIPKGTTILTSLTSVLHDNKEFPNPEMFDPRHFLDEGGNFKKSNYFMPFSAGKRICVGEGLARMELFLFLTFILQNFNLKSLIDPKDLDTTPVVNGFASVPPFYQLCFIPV
# CYP2C19 inhib = human CYP2C19 inhibition | P33261 | CYP2C19 Supersomes, luciferin-H EGE luminescence, 30 min | inhibition, % at 5 µM | actives 21% (n = 96,000);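 active = CYP2C19 inhibition above a set limit at 5 µM in the primary screen, cut at about 50% in these data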
# PostGolgi yeast = growth inhibition of a yeast mutant, post-Golgi transport screen | actives 0.9% (n = 98,000) | post-Golgi transport phenotypic cell assay | AID 739 | inhibition, % at 10 µM;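 note: yeast cells grown in 1536-well plates; yeast grown about 18 h at 30C before absorbance read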
# CYP2C9 inh = inhibitors of human CYP2C9. P11712. CYP2C9 Supersomes, luciferin-H conversion, luminescence. inhibition, % at 5 µM. actives 20% (n = 96,000). AID 777;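 active = blocking of liver enzyme CYP2C9 beyond about 50% at 5 µM, limit read from the data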
# Numbers stand for hits; n = inactive; x = no result given. Cut-off read from the data, not from the text of the source, unless noted: active = inhibition above about 30%; inactive = the rest.
SMILES,PostGolgi ctrl,CYP2C9 act,CYP2C19 activ,CYP2C19 inhib,PostGolgi yeast,CYP2C9 inh
COc1ccc2nc(NS(=O)(=O)c3ccc(NC(C)=O)cc3)sc2c1,n,n,n,n,n,n
CC(C)OC(=O)CSc1nnc(Cc2ccccc2)n1C,n,n,n,n,n,n
O=C(CCn1cccc1)N1CCc2ccccc21,n,n,n,51.5,n,n
COc1cc2[nH]c(=O)n(CCCCCC(=O)NCCCN3CCC(C)CC3)c(=O)c2cc1OC,n,x,x,x,n,x
Cc1nn(C)c2ncc(C(=O)c3cc(F)ccc3O)cc12,n,n,n,95,n,68
Cc1ccc(-n2c(C)cc(/C=N/NC(=O)c3ccncc3)c2C)c(C)c1,n,n,n,n,n,n
COc1ccc(NC(=O)c2cc(S(=O)(=O)N3CCS(=O)(=O)CC3)ccc2Cl)cc1,n,n,n,n,n,n
CCOC(=O)c1c(C)n(C)c2ccc(OC)c(NC(=O)CCN3CCSCC3)c12,n,n,n,n,n,n
CCOC(=O)C1=C(C)N=C2SC(C)C(=O)N2C1c1ccc(OCC)c(OCC)c1 (stereo unspecified),n,n,n,54,n,61
COc1cc(S(=O)(=O)N2CCN(C)CC2)c(OC)cc1Cl,n,n,n,n,n,n
O=C1CC(c2ccc(F)cc2)Cc2nc(N3CCN(c4ccccc4)CC3)ncc21 (stereo unspecified),n,n,n,n,n,n
O=C(NCC1OCCc2ccccc21)c1ccco1 (stereo unspecified),n,n,n,n,n,n
O=C(NCCN1CCOCC1)c1cc2c(=O)n3ccccc3nc2n1Cc1ccccc1,n,n,n,55,n,n
O=C(Nc1ccn(Cc2ccccc2F)n1)c1ccc(COc2cc(Cl)ccc2Cl)o1,n,n,n,61,n,91
CCOC(=O)c1[nH]c(C)c(C(=O)OCC(=O)N2CCCCC2C)c1C (stereo unspecified),n,n,n,n,n,72
CCCOc1ccc(N2C(=O)C3ON(c4ccccc4)C(c4ccc(O)c(OC)c4)C3C2=O)cc1 (stereo unspecified),n,n,n,n,n,n
CCCS(=O)(=O)N1CCCC(C(=O)NCCN(C)Cc2ccccc2)C1 (stereo unspecified),n,n,n,n,n,n
O=C(CN(CC1CCCO1)S(=O)(=O)c1ccc(S(=O)(=O)NC2CC2)cc1)Nc1ccccc1 (stereo unspecified),n,n,n,74,n,97
CC1=C(C(=O)Nc2ccccc2)C(c2cccc([N+](=O)[O-])c2)Nc2nc3ccccc3n21 (stereo unspecified),n,n,n,n,n,n
O/N=C1/CCCSc2ccccc21,n,n,n,n,n,n
COc1ccc(OC)c(S(=O)(=O)Nc2ccc3oc4c(c3c2)C(=O)CCC4)c1,n,n,n,57,n,94
Cc1ccc2c(c1)nnn2C1CCN(CC(=O)NCCc2ccccc2)CC1,n,n,n,52.2,n,n
Cc1ccc(N2C(=O)NC3(CCCCC3)C2=O)cc1,n,n,n,n,n,n
CC(=O)c1ccc(-n2nncc2C)cc1,n,n,n,n,n,n
CCOC(=O)C1CCN(C(C(=O)NC2CCCCC2)c2ccc(OC)cc2)CC1 (stereo unspecified),n,n,n,n,n,n
SMILES,PostGolgi ctrl,CYP2C9 act,CYP2C19 activ,CYP2C19 inhib,PostGolgi yeast,CYP2C9 inh
Cc1ccc(C2CN(c3ccccc3)CC2C(=O)c2ccc(F)cc2)cc1 (stereo unspecified),n,n,n,n,n,n
O=C1NC2(Nc3ccccc31)C(=O)Nc1ccccc12 (stereo unspecified),n,n,n,n,44,n
O=C(CCn1[nH]c(=O)c2ccccc2c1=O)NCCO,n,n,n,n,n,n
CCCCOc1ccc(Cl)cc1CSc1nnc(CC)n1N,n,n,n,54,n,64
Cc1cccc2c(=O)cc(C)n(CC(=O)N3CCOCC3)c12,n,n,n,n,n,n
O=C(NCC1CCCCC1)C1CCN(C(=O)NC2CCCCC2)CC1,n,n,n,n,n,n
Cc1cc(C)c(C)c(OCCCn2ccnc2)c1,n,n,n,100,n,95
CC(C)c1ccccc1OCCCCCNCCO,n,n,n,59,n,n
O=C(Nc1ccccc1)N1CCN(c2nc3ccccc3s2)CC1,n,n,n,63,n,59
CCOCCSC1=C(C#N)C(c2cccs2)C(C(C)=O)=C(C)N1 (stereo unspecified),n,n,n,90,n,83
O=C1CC(SCc2nc3ccccc3[nH]2)C(=O)N1c1ccc(F)c(Cl)c1 (stereo unspecified),n,n,n,52.4,n,n
CC1CN(S(=O)(=O)c2ccc(NC(=O)CCN3C(=O)c4ccccc4C3=O)cc2)CC(C)O1 (stereo unspecified),n,n,n,n,n,57
Cc1cc(C)cc(NC(=O)C2CCCN2C(=O)Oc2ccccc2)c1 (stereo unspecified),n,n,n,66,n,67
CCn1c(SCC(=O)c2cc(C)n(CC3CCCO3)c2C)nc2ccccc21 (stereo unspecified),n,n,n,76,n,n
CCOc1cc2[nH]c(=O)n(Cc3ccccc3)c(=O)c2cc1OCC,n,n,n,n,n,n
O=C(Nc1ccccc1)c1cccc(-c2nnc(-c3ccccc3)o2)c1,n,n,n,n,n,n
CCOc1ccc(N(CC(=O)NCc2ccccc2)S(=O)(=O)c2c(C)noc2C)cc1,n,n,n,91,n,n
CCOc1nc(C)nc(NC(=O)NS(=O)(=O)c2ccccc2Cl)n1,n,n,n,n,n,n
c1ccc2c(CSc3nnc(-c4ccncc4)o3)cccc2c1,n,n,n,96,n,91
O=C(CCc1nc2ccccc2[nH]c1=O)OCC(=O)N1CCc2ccccc21,n,n,n,n,n,n
c1ccc2c(c1)OCC(c1csc3ncnc(N4CCOCC4)c13)O2 (stereo unspecified),n,n,n,78,n,50
Cc1cc(O)cc(O)c1-c1onc(C(F)(F)F)c1-c1cscn1,n,n,n,80,n,n
O=C(Nc1sc2c(c1C(=O)O)CCCC2)c1cccs1,n,n,n,n,n,n
O=C(CSc1ccc2nnc(-c3ccccn3)n2n1)Nc1ccc2c(c1)OCCO2,n,n,n,n,n,66
O=C(CN1CCN(S(=O)(=O)c2ccc(Cl)cc2)CC1)Nc1ccc(F)cc1F,n,n,n,n,n,n
CC(=O)C1=C(O)C=C(c2ccco2)CC1c1ccco1 (stereo unspecified),n,n,n,50,n,51
CCC(=O)c1ccc(N2CCN(C(=O)c3ccc(Br)cc3)CC2)c(F)c1,n,n,n,n,62,n
CC(=O)c1ccc(NC(=O)C2CCC(C)NC2=O)cc1 (stereo unspecified),n,n,n,n,n,n
CCOC(=O)C1CCCN(C/C(O)=C(\C#N)c2nc(-c3ccc(Cl)cc3)cs2)C1 (stereo unspecified),n,n,n,n,n,58
